From PubChem
Rce1 inh = inhibitors of yeast Ras-converting enzyme; yeast membranes, quenched prenylated peptide cleavage fluorescence; AID 2563; 0.27% of 290,000 active; calls only;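 active means fall in fluorescence gain of 50% or more versus controls, with final raw signal at or below 3038400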;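 further: plate controls were neutral control wells for no effect and wells lacking membranes for full effect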
Granule exo inh = blocks lytic granule exocytosis | TALL-104 LAMP-1 surface exposure, flow cytometry; cells stimulated with thapsigargin and PMA | inhibition, % at 10 µM | 0.66% of 360,000 active | AID 651702;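 active means inhibition above about 55%, limit read from the data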
ABHD5 PLIN5 PPI = blocks binding of human ABHD5 to perilipin-5; 0.78% of 360,000 active; AID 602281; Split G. princeps luciferase complementation, luminescence, 4 h; Q00G26+Q8WTS1; inhibition, % at 4 µM;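 active means inhibition above the mean inhibition across every tested compound plus 3 SD, cut at about 22% in these data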;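 further: 0% = DMSO only wells and the 100% control is not disclosed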
Platelet DG rel = platelet dense granule release activity. human platelet-rich plasma, SFLLRN dense granule ATP release, luminescence. 0.22% of 300,000 active. inhibition, %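 (compounds screened at 7.5 µM in platelet-rich plasma)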;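 active means mean replicate score, as percent of positive control, at or above 50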
M18AAP inhibitor = blocks P. falciparum M18 aspartyl aminopeptidase; recombinant PfM18AAP, H-Glu-NHMec fluorogenic cleavage; inhibition, % at 7.35 µM; 1.2% of 290,000 active;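 active means inhibition above the campaign mean inhibition over all tested compounds plus 3 SD, cut at about 28% in these data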;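 further: 0% = plate median of test compound wells and 100% = 2 mM ZnCl2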
ABHD5 PLIN5 conf = confirmation of human ABHD5-PLIN5 interaction inhibitors; shares compounds with ABHD5 PLIN5 PPI; inhibition, % at 4 µM; AID 651612; 67% of 2,200 active; biochemical ABHD5-PLIN5 interaction, luminescence; in the data active means inhibition above about 23%;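 further: 0% = DMSO vehicle wells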
HNF4 split-luc = active in HNF4 split-luciferase counter-screen for ABHD5-PLIN5 inhibitors. shares compounds with ABHD5 PLIN5 PPI. HNF4 dimerization, luminescence, biochemical. inhibition, % at 4 µM. 77% of 2,200 active. AID 651674;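 active means mean inhibition across replicate wells exceeding the computed hit threshold, cut at about 13% in these data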;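 further: light from luciferase halves that rejoin when HNF4 fusion proteins dimerize; 0% = DMSO only wells and the 100% control is not given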
Target sequence (P41235 whole entry, looked up, the tested form may be a part): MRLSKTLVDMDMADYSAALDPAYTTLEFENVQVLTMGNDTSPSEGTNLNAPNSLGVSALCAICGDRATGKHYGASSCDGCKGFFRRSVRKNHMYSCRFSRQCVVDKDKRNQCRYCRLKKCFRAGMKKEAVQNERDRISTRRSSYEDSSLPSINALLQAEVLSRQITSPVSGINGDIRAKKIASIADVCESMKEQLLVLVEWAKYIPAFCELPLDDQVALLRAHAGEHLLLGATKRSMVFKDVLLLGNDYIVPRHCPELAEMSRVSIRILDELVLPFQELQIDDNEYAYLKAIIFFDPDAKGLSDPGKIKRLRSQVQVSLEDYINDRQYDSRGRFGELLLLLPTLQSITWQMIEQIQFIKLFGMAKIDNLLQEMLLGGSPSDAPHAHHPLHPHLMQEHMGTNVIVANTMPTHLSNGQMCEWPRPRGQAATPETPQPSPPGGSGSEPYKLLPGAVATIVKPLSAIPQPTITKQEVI
* hit, by the source's call; i = inactive; ? = inconclusive; nt = not tested or not shown. In the library only some 2.6% were active in any assay of this set; here they are far more common.

SMILES	Rce1 inh	Granule exo inh	ABHD5 PLIN5 PPI	Platelet DG rel	M18AAP inhibitor	ABHD5 PLIN5 conf	HNF4 split-luc
O=C(C1CCCC1)N1CCN(S(=O)(=O)c2ccc(Cl)cc2)CC1	i	-11	-5	-3	4	nt	nt
Oc1c(C(c2ccccc2)N2CCCCC2)ccc2ccccc12 (stereo not given)	nt	17	38*	nt	nt	96*	48*
O=C(NC1(O)C(=O)c2ccccc2C1=O)c1ccc(C(F)(F)F)cc1	i	-1	28*	-1	0	54*	64*
NS(=O)(=O)c1ccc(CNC(=O)C23CC4CC(CC(C4)C2)C3)cc1	i	-3	-3	-7	12	nt	nt
CC1(C)c2ccccc2N2CC(=O)N[C@@]21/C=C/C=C/c1ccccc1	i	2	34*	-15	1	5	9
O=C1/C(=C/c2ccccc2)CCc2ccc(Cl)nc21	nt	-6	76*	nt	nt	91*	74*
CN=c1scc(-c2ccc([N+](=O)[O-])cc2)n1/N=C/c1ccco1	i	-2	1	-5	8	nt	nt
C=CCOc1ccc(C=CC(=O)c2c(O)c(OC)c(OC)c(OC)c2OC)cc1	nt	-3	59*	nt	nt	72*	56*
Cc1cccc(/C=C\c2nc3ccccc3c(=O)[nH]2)c1	i	1	5	-10	1	nt	nt
C=C[C@]1(C)C=C2C(=O)[C@@]3(O)OC(=O)[C@@]4(CCCC(C)(C)[C@H]34)[C@@]2(O)CC1	nt	7	72*	nt	nt	61*	81*
COc1ccc(N2CCN(S(=O)(=O)c3cccc4nsnc34)CC2)cc1	i	0	-5	-7	-8	nt	nt
NC(=O)c1csc(C2OC(CO)C(O)C2O)n1 (stereo not given)	nt	-10	5	nt	nt	nt	nt
CCOc1ccc2[nH]c(=O)c(CN(Cc3ccco3)C(=O)c3ccc(Br)cc3)cc2c1	i	5	30*	2	1	89*	92*
COc1ccc(NC(=O)c2c[nH]n3c(=O)cc(C4CCN(C(=O)OC(C)(C)C)CC4)nc23)cc1Cl	i	-1	-1	2	3	nt	nt
O=C1CC(c2ccc(Cl)cc2)CC(=O)C1CS(=O)(=O)c1ccccc1 (stereo not given)	i	-5	25*	16	-9	43*	83*
CCOc1cc(CNCCO)cc(Br)c1OCc1ccccc1Cl	i	11	28*	1	1	12	0
CN(C)c1ccc(/C=C/C(=O)c2cccnc2)cc1	i	11	14	11	8	nt	nt
CC(C)(C)NC(=O)C(c1ccncc1)n1c(=O)c(-c2ccco2)nc2ccccc21 (stereo not given)	nt	-10	48*	nt	nt	44*	14*
O=C(N/N=C/c1ccncc1)c1cc2ccccc2cc1O	i	29	-8	-7	20	nt	nt
CC(NCCC(Cc1ccccc1)c1ccco1)c1ccccc1 (stereo not given)	i	-1	6	1	3	nt	nt
COc1ccc(S(=O)(=O)N2CCOCC2)cc1NC(=O)CO/N=C/c1ccccc1OC(F)F	i	-2	2	-2	7	nt	nt
O=C(CCC(=O)N(CC(=O)NC1CCCC1)C1CCCCC1)Nc1ccccn1	i	-3	-5	4	4	nt	nt
CNC(=S)N(CCc1c(C)[nH]c2ccc(C)cc12)Cc1ccco1	i	12	31*	15	2	2	-6
CCN(CC)Cc1cc(Nc2c3ccccc3nc3c4ccccc4n(C)c23)cc(CN(CC)CC)c1O	nt	100*	27*	nt	nt	44*	29*
Cc1ccc2cc(C#N)c(NCc3ccccc3)nc2c1	i	-1	-5	-20	8	nt	nt
SMILES	Rce1 inh	Granule exo inh	ABHD5 PLIN5 PPI	Platelet DG rel	M18AAP inhibitor	ABHD5 PLIN5 conf	HNF4 split-luc
Cc1ccc(C(=O)NCc2ccc3c(c2)OCO3)o1	i	4	13	-2	1	nt	nt
CCN(Cc1ccncc1)Cc1ccc(OC)cc1OC	i	-7	26*	-5	4	-1	8
CCOc1ccc(CNn2cnnc2)cc1	nt	0	10	8	3	nt	nt
O=C1/C(=C/c2cccc([N+](=O)[O-])c2)CSc2ccc(Cl)cc21	i	25	-3	-1	-2	nt	nt
COC(=O)C(CC(=O)c1ccc(Br)cc1)n1ccnc1 (stereo not given)	i	nt	nt	16	-18	nt	nt
Oc1ccccc1CNCC12CC3CC(CC(C3)C1)C2	i	47	3	8	4	nt	nt
O=c1[nH]c(/C=C/c2cccc([N+](=O)[O-])c2)c([N+](=O)[O-])c(=O)[nH]1	i	-6	25*	-1	9	91*	85*
CC1CCN(CCc2nc3cc(NC(=O)COc4ccc(Cl)cc4)ccc3n2C)CC1	i	24	23*	16	3	8	4
O=C(C=Cc1cccs1)c1ccc(Cl)s1	nt	-2	24*	nt	nt	60*	40*
CCC1(C)N=C(c2ccc3c(c2)OCO3)CC(c2ccccc2O)N1 (stereo not given)	i	4	50*	3	8	91*	65*
COc1ccccc1N/N=C/c1c(CO)cnc(C)c1O	i	-2	5	8	7	nt	nt
CC(C)(C)NC(=O)C(c1ccnc2ccccc12)n1c(=O)c(-c2ccco2)nc2ccccc21 (stereo not given)	nt	-21	58*	nt	nt	42*	7
COc1ccc(NC(=O)Nc2cc(NC(=O)Nc3ccc(OC)cc3)c(C)nc2C)cc1	i	-9	-2	-4	-3	nt	nt
COc1ccc(/C=N/Nc2cc(N(C)C)nc(N(C)C)n2)cc1	i	2	-11	-12	6	nt	nt
COC(=O)C1=CNC=C(C(=O)OC)C1c1ccc(C(=O)OC)cc1	?	-3	-1	1	1	nt	nt
O=C(Nc1ccccc1)c1nnsc1S(=O)c1ccc(Cl)cc1 (stereo not given)	i	60*	34*	28	-114	90*	106*
CCOc1ccc(Oc2c(/C=N/NC(=O)COc3ccccc3OC)c(C)nn2-c2ccccc2)cc1	i	0	-8	-12	-2	nt	nt
O=c1c(C=NCc2ccccc2)c(NCc2ccccc2)nc2ccccn12	i	4	3	-3	-11	nt	nt
NS(=O)(=O)c1cccc(NC(=O)COC(=O)c2ccccc2C(=O)c2ccccc2)c1	nt	0	-1	nt	nt	nt	nt
Cc1cc(C)c2cc(C#N)c(SCC(=O)NCc3ccco3)nc2c1	i	2	35*	-13	2	66*	73*
O=c1[nH]c(/C=C/c2ccc(Cl)cc2Cl)c([N+](=O)[O-])c(=O)[nH]1	i	-3	11	-6	8	nt	nt
COc1ccc(NC(=O)CSc2c3c(nc4ccccc24)CCCC3)c(OC)c1	i	-1	25*	-13	-11	29*	44*
COc1ccc(C(=O)/C(=C\c2ccco2)N2C=CC=CC2=C(C#N)C#N)cc1	i	65*	80*	-3	-28	97*	102*
